Bioassay records: PubChem BioAssay, National Center for Advancing Translational Sciences (NCATS)
Lamin A splicing: LMNA splicing modulation. HeLa LMNA splicing GFP/RFP minigene ratio, 48 h. Potency, µM (highest dose often 46.1 µM), inactives show at the highest dose ratio change, negative = inhibition, hits mostly inhibitors. 200,000 tested, 0.01% active. AID 1487; active means well fitted inhibition curve with a large enough effect in the signal ratio, with a control signal flat, not every such curve was filed as active; inconclusive means small, poorly fitted or top-dose-only effect, or effect the other way, or a change in a side signal; the % refers to the signal ratio; further: on the % scale 0 is the no-effect control and ±100 the full control effect
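Read-out is the ratio of GFP to DsRed2 object intensity, acquired by 488 nm laser-scanning cytometry on HeLa lamin A-EGFP minigene reporter cells. Compound incubation 48 hrs at 37 °C in Opti-MEM with 2% FBS; DMSO 0.5% final.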
ALDH1A1 inh: inhibitors of human aldehyde dehydrogenase 1A1; Purified ALDH1A1, NADH fluorescence, propionaldehyde substrate; Potency, µM (top dose mostly 75.3 µM), for inactives: at the top dose activity, negative = inhibition, most hits filed as inhibitors; 220,000 tested, 7.3% active; active means well fitted inhibition curve with a large enough effect, not every such curve was filed as active; inconclusive means small, poorly fitted or top-dose-only effect, or another doubt; inactive means no such curve, though single readings can be large or run the other way;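 further: plate controls were no enzyme wells and a reference inhibitor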
Target sequence (P00352 whole entry, looked up): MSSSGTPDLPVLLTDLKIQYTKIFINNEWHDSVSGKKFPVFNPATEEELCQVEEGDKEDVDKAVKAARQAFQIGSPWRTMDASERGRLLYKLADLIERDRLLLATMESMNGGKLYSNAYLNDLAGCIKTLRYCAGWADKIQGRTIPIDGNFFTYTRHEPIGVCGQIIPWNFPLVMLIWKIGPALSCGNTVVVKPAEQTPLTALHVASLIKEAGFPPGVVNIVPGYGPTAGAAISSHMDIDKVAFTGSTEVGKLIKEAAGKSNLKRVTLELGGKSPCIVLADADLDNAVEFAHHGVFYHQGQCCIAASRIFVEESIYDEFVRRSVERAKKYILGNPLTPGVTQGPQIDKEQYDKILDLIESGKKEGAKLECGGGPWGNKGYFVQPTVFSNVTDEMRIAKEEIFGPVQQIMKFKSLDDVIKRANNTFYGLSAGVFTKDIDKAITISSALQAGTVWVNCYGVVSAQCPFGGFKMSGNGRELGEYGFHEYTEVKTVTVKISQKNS
HTT aggregate: reduces HttQ103-GFP aggregates in PC12 cells; PC12 HttQ103-GFP aggregates, Acumen cytometry, 40 h; Potency, µM (series often up to 46.1 µM), for the others: at the top dose activity change, negative = inhibition, hits mostly inhibitors; AID 1688; 220,000 tested, 1.1% active; further: on the % scale 0 is the no-effect control and ±100 the full control effect; nearly all actives have a fitted effect of over 60% in size
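Compounds (qHTS titration) were added to PC12 cells expressing an ecdysone-driven HTT exon 1 Q103–GFP fusion after induction with 100 nM tebufenozide. Aggregate formation was measured as GFP objects in cell lysates.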
HTT ATP protect: cytoprotection in Huntington HTT-Q103 PC12 cell model; 230,000 tested, 0.14% active; PC12 HTT-Q103 induced, cytoprotection, ATP luminescence, 40 h; Potency, µM (titrated, usually from 56.4 µM), without a hit: cytoprotection (ATP increase), usual class: activators; further: % of control where 0% means no effect; nearly all actives have a fitted effect of over 45% in size
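PC12 cells stably carrying ecdysone-inducible Htt exon 1 (Q103)–GFP were induced with 100 nM tebufenozide (final) alongside library compounds in a dose series. Cytoprotection was scored as retained ATP by ATPlite luminescence.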
HPGD inh: inhibitors of human 15-hydroxyprostaglandin dehydrogenase (HPGD). P15428. purified HPGD, NADH fluorescence kinetic, PGE2 substrate. Potency, µM, for inactives: at the highest dose activity change, negative = inhibition, usual class: inhibitors. 150,000 tested, 4.3% active. AID 894; active means well fitted inhibition curve with a large enough effect, not every such curve was filed as active; inconclusive means small, poorly fitted or top-dose-only effect, or another doubt; inactive means no such curve, though single readings can be large or run the other way; further: on the % scale 0 is the no-effect control and ±100 the full control effect
Target sequence (P15428 whole entry, looked up): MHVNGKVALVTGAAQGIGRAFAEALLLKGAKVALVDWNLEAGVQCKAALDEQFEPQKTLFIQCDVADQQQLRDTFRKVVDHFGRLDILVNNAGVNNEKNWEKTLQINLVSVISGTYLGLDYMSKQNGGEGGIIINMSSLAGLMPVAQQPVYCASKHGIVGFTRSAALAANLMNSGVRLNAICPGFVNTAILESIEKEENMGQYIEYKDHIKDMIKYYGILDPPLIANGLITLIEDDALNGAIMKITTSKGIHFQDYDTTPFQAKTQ
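NADH formation kinetics: reaction with 30 uM PGE2 and 1 mM NAD+ (final), 20 nM enzyme, Tris-HCl pH 8 with Tween 20, after 15 min compound preincubation at room temperature. Fluorescence change, last versus first of five reads.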
Active calls of the source: *; ? = inconclusive; . = no result shown; ! = not confirmed by another sample; [ ] = dose if it differs, or a comment. Compounds with a hit are over-represented: about 8.8% of the library has one in this group of screens. Unless noted, the call rests on the fitted dose curve; in most records, active means well fitted curve in the direction sought with a large enough effect; inconclusive means small, poorly fitted or top-dose-only effect, or another doubt; inactive means no such curve, though single readings can be large; an effect the other way counts as inactive or inconclusive. Potency means the concentration at half of the fitted maximal effect.

SMILES | Lamin A splicing | ALDH1A1 inh | HTT aggregate | HTT ATP protect | HPGD inh
O=c1[nH]c(=O)n(Cc2ccccc2)c(O)c1C=Nc1ccc(CN2CCOCC2)cc1 | 12% | 14µM* | 27% | -7% | .
c1nc[nH]n1 | . | 1% | . | -8% | 1%
CCCCC/C=C\C/C=C\C/C=C\C/C=C\CCCC(=O)OC(CO)CO | . | 22µM*! | . | -35% | 28µM*!
Cc1ccsc1C(=O)C1CCCN(Cc2ccccc2O)C1 (configuration not stated) | ? | -2% | 0%[9.22 µM] | 5%[10 µM] | .
O=S(=O)(Cl)c1ccccc1 | . | ? | . | -23% | -11%
COc1ccc(N2C(=O)CC(N3CC=C(c4ccccc4)CC3)C2=O)cc1 (configuration not stated) | -1% | 10µM* | -18% | -3%[10 µM] | ?
O=[As](O)(O)c1ccc2nc3cc([As](=O)(O)O)ccc3nc2c1 | . | 3%[13.5 µM] | . | 1%[10 µM] | -6%
O=[N+]([O-])c1ccccc1CNCCc1ccc(F)cc1 | -4% | ? | -7% | 15% | -3%
Cc1nnc2n1-c1ccc(Cl)cc1C(c1ccccc1)=NC2 | ? | 7% | -13% | ? | 16µM*
Cn1cnc([N+](=O)[O-])c1Sc1ccc([N+](=O)[O-])cc1 | . | 7.9µM* | -1%[9.22 µM] | 14% | .
C=CCCN1C[C@@H]2C[C@H](C1)c1cccc(=O)n1C2 | . | . | . | 7% | .
Nc1cccc(Cl)c1 | . | ? | . | 2% | -4%
COc1ccc(O)c(C(C)(C)C)c1 | . | -2% | -1% | -7% | -7%
Oc1ccc(CCNCc2cc3c(cc2Br)OCO3)cc1 | . | -1%[13.5 µM] | . | -26%[10 µM] | -23%
Cc1ccc(S(=O)ON2CCC(C(=O)O)(c3ccccc3)CC2)cc1 (configuration not stated) | . | 15%[13.5 µM] | . | 15%[10 µM] | -9%
O=C1CS[C@@H](c2ccccc2Cl)c2cc(Cl)ccc2N1 | . | -9% | . | 19% | -20%
CC(=NCc1ccco1)c1c(O)n(C)c(=O)n(C)c1=O | ? | -9% | 16µM* | -15%[0.074 µM] | -10%
Brc1c(NC2=NCCN2)ccc2nccnc12 | ? | 16µM*! | 2% | ? | 22µM*!
C[C@H](NC(=O)[C@@H](N)Cc1ccc(O)cc1)C(=O)N[C@@H](Cc1ccccc1)C(=O)N[C@@H](Cc1ccccc1)C(N)=O | . | -7% | . | -19% | .
CC1=C2C(=O)[C@@H]3[C@@H](CC=C4C[C@@H](O)CC[C@@]43C)[C@H]2CC[C@@]12O[C@H]1C[C@H](C)CN[C@H]1[C@@H]2C | . | 5%[13.5 µM] | . | 3%[10 µM] | -6%
N#CC(c1ccc(O)cc1)N1CCCCC1 (configuration not stated) | 4% | 4.5µM* | 7% | 5% | -17%
Cc1ccccc1CN1CCN(C(=O)Cc2ccccc2)CC1 | 5%[46 µM] | -8% | . | . | .
Cc1ccc(Sc2ccc(C=C3C(=O)N(C)C(=O)N(C)C3=O)o2)cc1 | . | 4.5µM* | 10% | -28% | .
CCCCn1c(=O)c(C=Nc2cc([N+](=O)[O-])ccc2OC)c(O)n(CCCCl)c1=O | ? | 11µM* | 23% | . | -18%
O=C(COc1ccccc1)N1CCN(Cc2c[nH]c3ccccc23)CC1 | ? | 10% | 16µM* | -19% | 0%
SMILES | Lamin A splicing | ALDH1A1 inh | HTT aggregate | HTT ATP protect | HPGD inh
CN1CCc2nc(N)c(C#N)c(-c3ccccc3)c2C1 | -7% | ? | -5% | -3%[10 µM] | ?
O=C1NC(=O)C(=CN2CCc3ccccc32)C(=O)N1 | -22% | 11µM* | 2% | -1%[10 µM] | -20%
O=C(CSc1nnnn1-c1ccccc1)Nc1ccc(N2CCOCC2)c(Cl)c1 | ? | 2.2µM* | 7% | -11% | -8%
CC(C)(C)c1cc(O)ccc1O | ? | 3.5µM* | ? | 32µM*! | -2%
CCOC(=O)N1CCN(C(=O)c2ccc3c(=O)n(CCC4=CCCCC4)c(=S)[nH]c3c2)CC1 | 1% | 7.9µM* | 6% | -8% | -14%
COc1ccc(OCC(=O)N2CCN(Cc3c[nH]c4ccccc34)CC2)cc1 | ? | -15% | 11µM* | -71%[10 µM] | -1%
COC(=O)[C@H]1C(=O)[C@H](C(=O)OC)[C@@H]2CC[C@H]1N2C | . | 0%[13.5 µM] | . | -5%[10 µM] | 3%
CCCCCc1nc2c(c(=O)c3ccccc3n2C)c(=O)n1C1CCCCCC1 | -19% | 3.5µM* | -26% | 13%[10 µM] | -1%
CCCCOCC1CO1 (configuration not stated) | . | -4% | . | -53% | -9%
OC(c1ccc(Cl)cc1)(c1ccc(Cl)cc1)C(Cl)(Cl)Cl | . | -5% | . | -2% | -6%
C=CCN1C(=O)NC(=O)/C(=C/c2ccc(N(C)C)c(Br)c2)C1=O | ? | 13µM* | ? | -5% | .
O=C(CNC(=O)c1cccs1)OCC(=O)c1ccc([N+](=O)[O-])cc1 | . | 0.32µM* | -2%[9.22 µM] | 8%[10 µM] | .
N[C@@H](Cc1ccccc1)P(=O)(O)O | . | -1%[13.5 µM] | . | -16%[10 µM] | -6%
O=c1[nH]c(=O)n(Cc2ccccc2)c(O)c1C=NCCN1CCNCC1 | 5% | 16µM* | -5% | -2%[10 µM] | 22µM*
CC(N=Cc1c(O)n(C2CC2)c(=S)[nH]c1=O)c1ccccc1 (configuration not stated) | . | . | -6%[9.22 µM] | -8%[10 µM] | .
CCCCNC(=O)n1c(NC(=O)OC)nc2ccccc21 | . | ? | . | -100% | -6%
Cc1ccc(-c2cc(-c3ccc(C)cc3)[n+](C)o2)cc1 | ? | ? | 3.2µM* | . | ?
Nc1nnnn1CCO | . | 0%[13.5 µM] | . | 8%[10 µM] | -4%
Cc1cc(Cl)ccc1OCCCC(=O)NCc1cccs1 | -19% | 3% | 14% | -3%[10 µM] | 32µM*
C=CCN1C[C@H](C)N([C@H](c2ccc(C(=O)N(CC)CC)cc2)c2cccc(O)c2)C[C@H]1C | . | 4% | . | -22% | 11µM*
O=c1[nH]c(=S)n(CCC2=CCCCC2)c(O)c1/C=N/N1CCOCC1 | . | . | 6%[9.22 µM] | -3%[10 µM] | .
O=C(CN1CCCCC1)c1ccccc1F | ? | 3% | 13% | -23% | .
CCCOc1ccc2[nH]cc(C3=CCNCC3)c2n1 | . | ? | . | -15% | ?
N[C@@]1(C(=O)O)CC[C@H](C(=O)O)C1 | . | -9% | . | -11% | 3%
C/C=C(\C)C(=O)O[C@@H]1C(C)=C2[C@H]([C@@H]1OC(=O)CCCCCCC)[C@@](C)(OC(C)=O)C[C@@H](OC(=O)CCC)[C@@]1(O)[C@H]2OC(=O)[C@]1(C)O | . | . | . | -80%[1.9 µM] | .
